Laboratory results published in the supplement of paper PMC3334620.
The full ranking holds about 33,000 sequences; the median of “E-score (-0.5 to 0.5)” is about -0.016, and the highest 2% start at about 0.32. For the sample, the highest values were picked, then their nearest neighbours and some sequences at random.

target: T1, Stp1 (UniProt B3LFK1); test: PBM E-score (8-mer binding enrichment) (E-score (-0.5 to 0.5)); higher = stronger / more preferred TF binding; conditions: protein concentration: 200 nM; construct: GST-full length
T1 sequence: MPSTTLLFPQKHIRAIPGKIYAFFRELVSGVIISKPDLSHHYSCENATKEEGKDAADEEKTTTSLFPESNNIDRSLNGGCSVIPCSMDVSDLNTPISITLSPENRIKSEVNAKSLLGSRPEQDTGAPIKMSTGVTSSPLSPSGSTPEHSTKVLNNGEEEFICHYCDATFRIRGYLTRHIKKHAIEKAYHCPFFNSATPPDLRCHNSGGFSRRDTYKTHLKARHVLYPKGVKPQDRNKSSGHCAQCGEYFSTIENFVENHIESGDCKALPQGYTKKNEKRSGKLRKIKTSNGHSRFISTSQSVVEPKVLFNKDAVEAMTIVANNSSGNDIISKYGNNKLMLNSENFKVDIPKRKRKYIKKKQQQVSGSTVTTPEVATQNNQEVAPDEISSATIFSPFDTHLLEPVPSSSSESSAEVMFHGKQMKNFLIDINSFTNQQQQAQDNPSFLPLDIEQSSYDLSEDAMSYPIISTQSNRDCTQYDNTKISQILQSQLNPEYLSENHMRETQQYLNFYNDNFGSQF
Description: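 Universal 'all 10-mer' protein binding microarrays (Agilent AMADID 015681) probed with GST-tagged S. cerevisiae TFs (full-length or DBD) made by in vitro transcription/translation (PURExpress), about 100-200 nM. Bound TF was detected with fluorescent anti-GST. Each ungapped 8-mer (which stands for itself and its reverse complement) is scored by the PBM enrichment score (E-score), a modified Wilcoxon-Mann-Whitney statistic from -0.5 to +0.5, computed with the Universal PBM Analysis Suite. Scale: above 0.35 generally sequence-specific binding.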

Sequence	PBM E-score
AGATGCCG	0.397
CCAAGCCC	-0.241
AGCGGCTA	0.165
CAGGGCGA	0.0902
AATACGGG	-0.0327
TGGCTCAA	0.00085
ATCGGCAG	-0.00845
ACGGCATA	0.45
AGTATTGA	0.0696
TAGCACCA	-0.0587
GACGCGCC	0.348
CGGCACAA	0.405
ACGGCGAG	0.437
ATGAGGCA	0.332
ACACGGCC	0.344
GACGGCGA	0.4
CCACGCCC	-0.188
AGCGTGCG	0.237
CTCTTACC	0.201
CGACAGCC	-0.0511
GACTGACC	-0.312
AGCGTGCC	0.126
ACCGTAGC	-0.138
ATTGAGGA	-0.0544
AGGAGAAT	-0.17
CCCGTAGC	-0.24

Sequence	PBM E-score
AGCCCACT	-0.203
CTGCGCCC	-0.113
AGGCACGG	0.397
CGGCGCCC	0.38
CCGCGTCC	0.296
GTACGGTA	0.147
GCGTCTAC	-0.155
CCATGCCA	0.148
ACCGCCCT	-0.14
CGGCCGCA	0.325
AGCCTTAC	-0.022
AAGGCGTA	0.234
ACGAGCCA	-0.0521
GGCACCAA	0.393
AAGCTGGG	-0.164
ACCCGTAG	-0.36
GGAAGGAA	-0.0797
GCTGATCC	-0.116
AGGCTTCA	-0.0829
AGCGGGGG	-0.287
AATTGCCA	-0.00723
AGCGCCTC	0.389
AGGGGCGC	0.232
AACACGGC	0.449
AGAGGCAA	0.0357
GCCTCGTA	0.346

Sequence	PBM E-score
AATAGAGG	-0.00072
GACACGGA	0.315
CTTAGCCA	0.13
AATGCCAC	0.293
TCCCGCGA	-0.312
CAGGCCAG	-0.0909
GCCGCAGC	0.394
CGGCAATC	0.332
AAGCATCT	-0.17
TGAGATCA	0.0358
AGGCGGCG	0.391
AACCGTGC	0.26
ATGGCACA	0.229
ATCTTCAT	-0.0473
CCTGCACC	-0.271
ACACGGGT	0.202
AAACTCGG	-0.0615
ATGATCAT	0.17
AGAAGTTC	0.0255
GCCGCGCC	0.46
CGTGCCAC	0.232
AACGCGGA	0.0987
AGCCGTTA	0.159
GACTATCC	-0.178
ACAAAAGT	0.0775
AATCGCCC	0.0762

Sequence	PBM E-score
CGCCTTGA	0.0844
GCGGCGAA	0.427
ATGCTATC	-0.218
ACGGTGCG	0.173
ACTGCGCT	-0.19
AAGCGAGC	0.0162
GAAGGCGA	0.129
CCGCGGCC	0.325
CACACGGA	0.253
GTGCCTGA	-0.105
CCGGCATA	-0.183
CACGCCGA	0.0798
TAACCCCA	-0.336
AGACCGCC	-0.0258
ATCATTCG	0.119
AAGACGCT	-0.13
ACGCGCTC	0.105
GACGCGAC	-0.0598
AAGGCACT	0.323
AATAACTG	0.0806
AAGGAGCC	-0.0111
CGCGCGTC	0.16
CCGCGTCG	0.355
GACCAACC	-0.152
